Screening results as filed in PubChem.
Sampled rows, rich in hits. Any-hit rate of the full collection: about 2%.
HTT aggregate: mutant huntingtin aggregation inhibition; AID 1688; 220,000 tested, 1.1% active; PC12 HttQ103-GFP aggregates, Acumen cytometry, 40 h; Potency, µM (top dose mostly 46.1 µM), without a hit: at the top dose activity change, negative = inhibition, most hits filed as inhibitors; further: potency means the concentration at half of the fitted maximal effect; on the % scale 0 is the no-effect control and ±100 the full control effect; nearly all actives have a fitted effect of over 60% in size
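PC12/HTTQ103-GFP, ecdysone-inducible; teb 100 nM; cpd qHTS titration; GFP aggregates read on laser cytometer, Ex 488/Em 500-530 nm.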
TRb SRC2 PPI: disrupts binding of human TR beta to SRC2 | Potency, µM (titrated, usually from 106 µM), without a hit: at the top dose activity change, negative = inhibition, actives largely listed as inhibitors | 280,000 tested, 0.065% active | TRbeta-SRC2 peptide binding, fluorescence polarization; receptor liganded with 1 µM T3 | AID 1469;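 further: potency means the concentration at half of the fitted maximal effect; plate controls were bound peptide for no effect and peptide without receptor for full effect; nearly all actives have a fitted effect of over 50% in size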
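Compounds were added to 0.6 uM TRb ligand-binding domain and 20 nM Texas Red-labeled SRC2 peptide in Tris buffer containing 1 uM T3, incubated 5 hr at ambient temperature, then read by fluorescence polarization.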
FBPA coupling cs: counter-screen for Giardia aldolase inhibitors: coupling enzyme system; coupling enzyme system counterscreen, AmpLite Red fluorescence; 290,000 tested, 0.67% active; activity change, negative = inhibition, % at 58.2 µM, hits read low; in the data active means activity change below about -30%; further: on the % scale 0 is the no-effect control and ±100 the full control effect
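Compounds tested against the coupling enzymes alone at 57.5 uM final; readout was AmpLite Red fluorescence (525/598 nm) after 20 min at RT.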
HTT cytoprotect: cytoprotection in Huntington HTT-Q103 PC12 cell model; PC12 HTT-Q103 induced, cytoprotection, ATP luminescence, 40 h; Potency, µM (highest dose often 56.4 µM), inactives show cytoprotection (ATP increase), usual class: activators; 230,000 tested, 0.14% active; further: potency means the concentration at half of the fitted maximal effect; % of control where 0% means no effect; nearly all actives have a fitted effect of over 45% in size
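Huntington model: PC12 line, ecdysone-inducible HTTQ103 exon1–GFP, tebufenozide 100 nM. Test articles in a dose series. Endpoint luminescence from cellular ATP.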
JMJD2E inh: blocks human JMJD2E demethylase activity. AID 2147. B2RXH2. Potency, µM (doses to about 57.1 µM), for the others: at the top dose activity change, negative = inhibition, usual class: inhibitors. JMJD2E catalytic domain, FDH-coupled NADH fluorescence (FDH is formaldehyde dehydrogenase). 230,000 tested, 1.6% active; active means well fitted inhibition curve with a large enough effect, not every such curve was filed as active; inconclusive means small, poorly fitted or top-dose-only effect, or another doubt; inactive means no such curve, though single readings can be large or run the other way;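 further: potency means the concentration at half of the fitted maximal effect; 0% = wells with enzyme and -100% = buffer wells without enzyme; nearly all actives have a fitted effect of over 50% in size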
Target sequence (B2RXH2 1-337 limits assumed): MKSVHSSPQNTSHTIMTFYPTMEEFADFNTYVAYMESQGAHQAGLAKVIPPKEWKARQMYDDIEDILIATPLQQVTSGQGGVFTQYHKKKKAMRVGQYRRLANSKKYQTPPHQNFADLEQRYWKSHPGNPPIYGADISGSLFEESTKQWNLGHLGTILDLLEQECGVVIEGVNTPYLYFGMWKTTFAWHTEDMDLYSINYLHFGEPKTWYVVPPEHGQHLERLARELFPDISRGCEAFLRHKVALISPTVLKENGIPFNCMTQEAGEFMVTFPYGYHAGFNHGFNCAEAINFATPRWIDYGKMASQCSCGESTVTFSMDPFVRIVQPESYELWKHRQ
TR SRC2 fluor cs: counter-screen for TRb-SRC2 inhibitors: fluorescence interference; TRb/SRC2 Texas Red total fluorescence interference; Potency, µM (titrated, usually from 106 µM), for the others: top-dose fluorescence change, negative = quenching; 280,000 tested, 0.29% active; AID 1479; active means well fitted curve in either direction with a large enough effect; inconclusive means small, poorly fitted or top-dose-only effect; further: potency means the concentration at half of the fitted maximal effect; on the % scale 0 is the no-effect control and ±100 the full control effect
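Human TRβ ligand-binding domain (0.6 uM) and Texas Red SRC2 peptide (20 nM) in Tris buffer with 1 uM T3 and 5% DMSO were incubated with pinned compound for 5 hr at ambient temperature. Total fluorescence was computed as S + 2P (555/632 nm).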
Active calls of the source: *; ? = inconclusive; . = no result shown; [ ] = dose if it differs, or a comment. Unless noted, the call rests on the fitted dose curve; in most records, active means well fitted curve in the direction sought with a large enough effect; inconclusive means small, poorly fitted or top-dose-only effect, or another doubt; inactive means no such curve, though single readings can be large; an effect the other way counts as inactive or inconclusive.

SMILES	HTT aggregate	TRb SRC2 PPI	FBPA coupling cs	HTT cytoprotect	JMJD2E inh	TR SRC2 fluor cs
COc1ccc(N2CSC3=C(C#N)C(c4cccs4)CC(=O)N3C2)cc1 (centres undefined)	31%	9%	-49*	-14%	2%	3%
CCOC(=O)c1cc(CC)sc1/N=C/C1C(=O)CCCC1=O	5%	0%	2	-14%	?	-2%
Cc1cc(SCC(=O)N/N=C/c2ccc(O)cc2O)c(C)cc1Br	7.9µM*	2%	1	-26%	?	4%
C/C(=N\Nc1nnc(C)c(=O)[nH]1)C(=O)O	4%	6%	-51*	16%	-3%	2%
O=[N+]([O-])c1cccc(-c2cc3cccc[n+]3cc2-c2cccc([N+](=O)[O-])c2)c1	-7%	4%	0	.	9%	1%
COc1ccc(Cn2c(SCc3cc(C)ccc3C)nc3cc(OC)c(OC)cc3c2=N)cc1	3.2µM*	13%	-3	-74%[10 µM]	3%	-1%
Cc1ccc(NC2=C/C(=N/S(=O)(=O)c3cccs3)c3ccccc3C2=O)cc1	3.5µM*	-3%	-42*	.	3%	0%
Oc1ccc2ccccc2c1/C=N/c1nccs1	20%	35µM*	.	-3%	-10%	?
CN(Cc1ccccc1)c1ccc2nnc(-c3ccccc3)n2n1	35µM*	-2%	3	.	?	-2%
Cc1occc1C(=O)N1CCN(c2ccccc2)CC1	-4%	-7%	2	.	0%	-1%
CC1CCCCN1CCCNC(=O)c1ccc2c(c1)sc1nc(-c3ccc(F)cc3)cn12 (centres undefined)	.	0%	.	.	.	-17%
COCCn1c(=O)c(-c2cn(C)c3ccccc23)nc2cnc(Oc3cccc(Cl)c3)nc21	.	.	3	-43%	.	.
Clc1cccc(Cl)c1C(Nc1nncs1)Nc1nncs1	.	.	.	6%[10 µM]	.	.
Cc1ccccc1Nc1cc(C)c2c(O)cccc2n1	?	9%	-3	.	-7%	-4%
CCCc1cnc2c(c1SCC(=O)Nc1ccc(C)c(Cl)c1)c(=O)n(C)c(=O)n2C	.	-2%	.	.	.	0%
CC1(C)O[C@H]2O[C@@H]([C@H](O)CON3C(=O)c4ccccc4C3=O)[C@H](O)[C@H]2O1	.	3%[11.2 µM]	1	-7%[10 µM]	.	1%[11.2 µM]
C=CC(C1=CC(=O)C(OC)=CC1=O)c1ccc(O)cc1 (centres undefined)	.	-8%	-35*	-12%	?	-1%
COCCN(C(=S)Nc1ccc(OC)c(Cl)c1)C1CCN(C(C)C)CC1	-14%	-4%	0	?	3%	-3%
Cc1nc([N+](=O)[O-])c(Br)n1CC(=O)c1cccc([N+](=O)[O-])c1	?	0%	6	-60%[10 µM]	6%	-1%
COc1ccccc1NC1=C(NC(C)=O)C(=O)c2ccccc2C1=O	28%	6%	-56*	13%[10 µM]	25µM*	-3%
C#CC[N+](C)(C)CCCCCCCCCC	?	-20%	5	-7%[10 µM]	6%	-4%
CCCCCCCn1c2c(c(=N)c3c1CCC3)CCCC2	.	-3%	0	.	3.5µM*	0%
CC(C)c1ccc2cc(C(C)C)ccc2c1	.	-2%[201 µM]	.	.	.	3%[201 µM]
C[N+]1=C(/C=C/Nc2ccccc2Cl)C(C)(C)c2ccccc21	13µM*	?	0	12%[10 µM]	-9%	45µM*[fluorescent]
COc1cccc(/C=N/NC(=O)CSc2ccccc2C)c1O	-7%	2%	2	.	28µM*	-1%
SMILES	HTT aggregate	TRb SRC2 PPI	FBPA coupling cs	HTT cytoprotect	JMJD2E inh	TR SRC2 fluor cs
CC[n+]1ccc(/C=C/c2ccc(N(C)C)cc2)c2ccccc21	?	?	-10	-58%[10 µM]	?	32µM*[fluorescent]
CCOCCCNC(=O)/C(C#N)=C/c1cc(OC)c(O)c([N+](=O)[O-])c1	18%	-13%	-4	-41%	?	-1%
CN(c1ccc(Cl)cc1)c1cc(=O)n(C)c2ccccc12	-3%	0%	2	-36%	-7%	-2%
COc1ccc(-c2noc(CSc3nnc(-c4ccncc4)n3-c3ccc(OC)cc3)n2)cc1	.	?	.	.	.	0.25µM*[quencher]
CCOC(=O)c1cnc2nc(C)[nH]n2c1=O	-12%	5%	-4	5%	?	-1%
COc1cc(N)c(Cc2nccc3cc(OC)c(OC)cc23)cc1OC	5%[9.22 µM]	8%	-31*	16%[10 µM]	-29%	22%
Cc1onc(-c2ccccc2Cl)c1C(=O)NCc1cccnc1	-5%	-10%	2	1%[10 µM]	8%	-4%
Cc1occc1C(=O)N1CCN(C(c2ccccc2)c2ccccc2)CC1	20µM*	-8%	-3	-17%[10 µM]	-14%	-3%
COc1ccc(OC)c(NC(=O)CN2C(=O)c3ccccc3Sc3ccc(C(=O)N4CCCC4)cc32)c1	.	-20%	.	.	.	794µM*[quencher]
CCCc1nc2c(=O)n(C)c(=O)nc-2n(C)n1	6.3µM*	?	-74*	-172%	?	-5%
O=C1CCCC(O)=C1N=Nc1ccc(C(=O)O)cc1	2%[9.22 µM]	?	0	6%[10 µM]	?	18%
Oc1ccc(C(c2nnnn2C2CCCCC2)N2CCOCC2)cc1 (centres undefined)	2.8µM*	-12%	3	.	-14%	-1%
CC(NC(=O)OCc1ccccc1)C(=O)N1CC(O)CC1C(=O)O (centres undefined)	.	5%	3	0.1µM*	5%	-3%
COc1ccc(C(=O)CNC2=NCCC2)cc1	-16%	-1%	1	-22%	8%	-2%
CC1=C(C(=O)N2CCN(c3ccc(Cl)cc3)CC2)C2(CCC(C)CC2)OC1=O (centres undefined)	.	-11%	.	.	.	-65%
COc1ccc(-c2cc(=O)c3c(O)c(OC)c(OC)c(OC)c3o2)cc1OC	.	2%	0	.	-15%	-2%
Cc1cccc2sc(NC(=O)CN(C)S(=O)(=O)c3cccs3)nc12	16µM*	8%	4	-15%	-7%	1%
O=S(=O)(Nc1ccc2c(c1)OCCO2)c1ccc2oc3ccccc3c2c1	11µM*	-5%	2	-1%[0.074 µM]	-5%	-5%
CCOC(=O)C1=C(C)N(c2ccc(C)cc2)C(=O)/C1=C\c1ccc(O)c(OC)c1	9%[9.22 µM]	3%	-17	7%[10 µM]	2.2µM*	-9%
CSCC[C@@H]1NC(=O)[C@@H](NC(=O)[C@H](CCCNC(=N)N)NC(=O)[C@H](CC(C)C)NC(=O)[C@H](CCSC)NC(=O)[C@H](CC(=O)O)NC(=O)[C@H](Cc2ccccc2)NC(=O)[C@@H](N)CC(=O)O)CSSC[C@@H](C(=O)N[C@@H](Cc2c[nH]c3ccccc23)C(=O)N[C@@H](CCC(N)=O)C(=O)N[C@@H](Cc2ccc(O)cc2)C(=O)O)NC(=O)[C@@H]2CCCN2C(=O)[C@H](CCCNC(=N)N)NC(=O)[C@H](Cc2ccccc2)NC(=O)[C@H](C(C)C)NC(=O)[C@H](CCCNC(=N)N)NC(=O)CNC(=O)[C@H](CC(C)C)NC1=O	.	-14%	1	.	.	.
COc1cc(/C=N/NC(=O)c2cc3ccccc3cc2O)ccc1OCCN1CCCCC1	20µM*	5%	-11	.	2%	-6%
COc1cc(O)c(C(=O)c2ccccc2)cc1O	.	-7%	-47*	.	?	-4%
